From PubChem BioAssay AID626 (Vanderbilt High Throughput Screening Facility, 2007)
In all, about 64,000 compounds went through this assay and about 1,900 (3%) were called active. The full list was thinned out, with actives kept by preference. A number with no mark means an inactive call.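 Rule for the calls: active = fluorescence rise, raw or as B-score row- and column-corrected plate score, outside the 99.7% band of its plate's samples, either direction; inactive = the rest.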

system: Muscarinic acetylcholine receptor M1; test: M1 muscarinic receptor agonists, primary screen, CHO-M1 cells, Fluo-4 calcium, agonist mode (AID 626); conditions: Fluo-4 calcium fluorescence, at 10 µM, hits give high values

| SMILES | B-score |
| --- | --- |
| Cc1ccc(P(=S)(c2ccc(C)o2)N2CCOCC2)o1 | 0.695 |
| Cn1c(C(=O)N2CCC(C(=O)N3CCC4(CC3)OCCO4)CC2)cc2sccc21 | -0.378 |
| O=C(c1cc2nc(-c3ccccc3)cc(-c3ccccc3)n2n1)N1CCC2(CC1)OCCO2 | 6.7 (active) |
| Cc1cccc(-n2c(C)nc3cc(C(=O)N4CCC5(CC4)OCCO5)ccc32)c1 | -0.0322 |
| O=C(c1cc(-c2ccncc2)nc2ccccc12)N1CCC2(CC1)OCCO2 | 0.114 |
